Molecules are shown by their SMILES. Where “and” joins values, the source holds several entries; their conditions need not be identical. Identical values can stand only once. This is part of a sample that, as a whole, favours compounds with a hit. Of some 83,000 tested, about 20% had one in any assay.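 Assay: single dose, 48 h. Readout: percent growth (0 = no net growth; negative = cell death). Active: <10.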 Calls of active or inactive are those of the source.

The test system of the experiment is MDA-MB-468 breast. Put plainly: NCI-60 one-dose screen, 48 h (100 = growth as untreated, 0 = no growth, -100 = all killed). Particulars: 10 µM unless noted.
For the molecule `O=C1NCC2CCCC1C2` (stereo not given), the growth is 105% (inactive). For the molecule `Cc1nn(-c2ccccc2)nc1C(=O)Nc1ccccc1C(=O)NCC1CC1`, the growth is 107% (inactive) and 87.5% (inactive).

On to `CC(=O)OCC1SC(OC(C)=O)C(NC(=O)/C=C/CCl)C(OC(C)=O)C1OC(C)=O` (stereo not given), for which the growth is 98.5% (inactive). With `Fc1ccc2nc(-c3ccc(-c4noc(-c5ccc(Cl)cc5)n4)cc3)[nH]c2c1` the figure was 110% (inactive). With `CCOC(=O)Nc1cc(-c2ccc(C)c(NS(C)(=O)=O)c2)nn2c(C)nnc12` the figure was -26% (active). With `CCCCCN(CCCCC)CCC[C@@H](C)[C@H]1CC[C@H]2[C@@H]3[C@H](OCCCN)C[C@@H]4C[C@H](OCCCN)CC[C@]4(C)[C@H]3C[C@H](OCCCN)[C@]12C` the figure was 71.1% (inactive); with `Cc1cccc(Cl)c1NC(=O)c1cnc(Nc2cc(N3CCOCC3)cc(N3CCOCC3)c2)s1`, -8.47% (active).

Take `COc1ccc(OC)c(/C=C2\Oc3cc(O)ccc3C2=O)c1`: the growth is 102% (inactive).

Turning to `CCCN1CN2C(=O)N3CN(CCC)CN4C(=S)N(C1)C2C34` (stereo not given), the growth is 107% (inactive). Then `CN(C)c1nc2c([nH]1)c(=O)n(C)c(=O)n2C`, with 101% (inactive); and `C=C(C=O)[C@@H]1CC[C@]2(COC(C)=O)CC[C@]3(C)C(CC[C@@H]4[C@@]5(C)CC[C@H](OC(C)=O)C(C)(C)[C@@H]5CC[C@]43C)[C@@H]12` (stereo not given in full), with 5.16% (active). Regarding `CSc1nc2sc3c(c2c(=O)n1-c1ccc(C(C)C)cc1)CCC(=O)C3`, the growth is -16.5% (active). Take `COC(=O)Nc1ccc(-c2nc(-c3cccc(OC)c3)c(-c3ccnc(Br)c3)[nH]2)cc1`: the growth is 39.1% (inactive).

As for `Cc1nn(-c2ccc(-c3ccc(OC(F)(F)F)cc3)cc2)c2nc(-c3ccccc3)nc(N)c12`, the growth was 82.6% (inactive). As for `O[C@H]1CO[C@H]2[C@@H]1OC[C@@H]2Oc1ccc(Nc2ccnc(Nc3ccc(O[C@H]4CO[C@H]5[C@@H]4OC[C@@H]5O)c(Cl)c3)n2)cc1Cl`, the growth is -7.19% (active).

Take `O=C(CSc1nnc(-c2cc(-c3ccccc3)nc3ccccc23)o1)c1ccc(Br)cc1`: the growth was 103% (inactive). With `COc1ccc(C2=NN(C(C)=O)C(c3ccc(Oc4ccnc5cc(Cl)ccc45)c(OC)c3)C2)cc1` (stereo not given) the figure was 54% (inactive). Consider `COc1cc(NC(=O)CSc2nc3ccccc3c(=O)n2CCc2ccccc2)cc(OC)c1OC`, for which the growth is 29.9% (inactive).

For `CCCCC(O)(c1ccc(Cl)cc1)C(CN1CCOCC1)c1ccc(Cl)cc1` (stereo not given), the growth was 24.7% (inactive). Then `CNC(=O)c1cc(Oc2ccc3nc(NC(=O)c4ccc(CN5CCCN(C)CC5)c(C(F)(F)F)c4)sc3c2)ccn1`, with 8.05% (active). `O=[N+]([O-])c1cccc(/C=N/NC(=S)NC23CC4CC(CC(C4)C2)C3)c1`: the growth is 82.1% (inactive). As to `Cc1cc2c(c(C)n1)CN(C(=O)Nc1nc(-c3cncs3)ccc1N)C2`, the growth was 110% (inactive).

`COc1ccc(C(=O)N2C=Cc3ccccc3C2C#N)cc1` (stereo not given): the growth was 82.9% (inactive). Then `COc1ccc(OC)c(/C=C/c2nc(=S)n(-c3ccc(Cl)cc3)[nH]2)c1`, with 38.8% (inactive); and `COc1cc(/C=C/C(=O)/C=C/c2ccc(-n3ccnc3)cc2)ccc1O`, with 37.8% (inactive). For the molecule `O=C(C[n+]1ccn(CC(OCc2ccc(Cl)cc2Cl)c2ccc(Cl)cc2Cl)c1)c1ccc(F)cc1` (stereo not given), the growth was -77.2% (active). On to `CN(C)/C=C1\SC(=Nc2ccc(Cl)cc2)NC1=O`, for which the growth was 110% (inactive). With `COc1cc2c(c(OC)c1OC)C(=O)CC(c1cccc(C(=O)Nc3ccc(C#N)cc3)c1)O2` (stereo not given) the figure was 58.9% (inactive); with `C1=C\COCc2cc(ccc2OCCN2CCCC2)Nc2nccc(n2)-c2cccc(c2)COC/1`, -53.7% (active); with `COc1ccc(Cn2cc(C(=O)N=Nc3c(O)[nH]c4ccc(Br)cc34)nn2)cc1`, 96.8% (inactive). Take `C1CCCCNCCC1`: the growth was 98.6% (inactive). Then `COc1cccc(NC(=O)c2c(-c3ccccc3)c(-c3ccccc3)n[nH]c2=O)c1`, with 92.4% (inactive); and `COc1ccc([C@@H]2[C@@H](O)C(=O)N2c2cc(OC)c(OC)c(OC)c2)cc1`, with 2.98% (active); and `COC(=O)CCc1c(/C=C2\N=C(c3ccc[nH]3)C=C2OC)[nH]c(C)c1C(=O)OCc1ccccc1`, with 28.5% (inactive).

For the molecule `Cc1ccc(NC(=O)c2ccc(CN3CCN(C)CC3)c(C(F)(F)F)c2)cc1Oc1ccc(-c2[nH]nc3ncnc(N)c23)cc1`, the growth was 117% (inactive). Take `COc1ccc2nc3cc(Cl)ccc3c(NCCN)c2c1`: the growth is -61.6% (active). With `COc1ccc(C2SCC(=O)N2NC(=O)c2ccc(NC(=O)c3ccccn3)cc2)cc1OC` (stereo not given), the growth was 104% (inactive). With `Cc1nn(-c2ccccc2)c(-n2ccnc2)c1/C=N/Nc1nc(-c2ccc(F)cc2)cs1`, the growth was 27.3% (inactive). `Cc1ccc(C)c(COc2cc(NC(=O)c3ccc4c(c3)OCO4)ccc2N(C)S(C)(=O)=O)c1`: the growth is -29.6% (active). As for `Oc1ccc(CN2CCC(N3CCOCC3)CC2)c2cccnc12`, the growth is 36.6% (inactive).

For the origin of these results see PubChem BioAssay (NCI).
